HT1080NT lethal = kills 2HG-producing HT-1080-NT fibrosarcoma cells | HT-1080-NT fibrosarcoma viability, CellTiter-Glo ATP luminescence, 48 h | Potency, µM (highest dose often 46.1 µM), without a hit: top-dose activity, negative = less viability, most hits filed as cytotoxic | hit rate 1.6% among 360,000 | AID 686970;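 also: NT is the 2HG producing partner of a matched IDH1 knockdown line; potency is read from the fitted curve at half-maximal effect; 0% = DMSO-treated cells and -100% = media-only wells without cells; nearly all actives have a fitted effect of over 55% in size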
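Fibrosarcoma NT cells, 750 per well in 5% FBS RPMI, were exposed to compound for 48 hours. Viability: CellTiter-Glo luminescence.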
IL1B secr inh = blocks inflammasome-driven IL-1 beta release; activity change, % at 57.5 µM; THP-1 LPS/ATP IL-1B secretion, AlphaLISA, 16 h; stronger effect = lower value; AID 743279; hit rate 4.7% among 360,000; in the data active = activity change below about -50%; inconclusive = mostly about -30% to -49%
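THP-1 cells pretreated 1 hr with compounds (up to 57.5 uM final), then stimulated with LPS (250 ng/mL final) plus ATP (1.25 mM final); secreted IL-1B measured by AlphaLISA after 16 hr, decreased signal indicating inhibition.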
uPA generation = cell surface uPA generation inhibition; hit rate 0.31% among 330,000; AID 540303; Potency, µM (highest dose often 38.3 µM), for inactives: at the top dose activity change, negative = inhibition, actives largely listed as inhibitors; cell surface uPA generation assay, qHTS; active = well fitted inhibition curve with a large enough effect; inconclusive = small, poorly fitted or top-dose-only effect; inactive = no such curve, though single readings can be large or run the other way; tested in mouse RAW 264.7 cells; also: potency is read from the fitted curve at half-maximal effect; nearly all actives have a fitted effect of over 55% in size
DT40 TDP1 CPT = DT40-hTDP1 cell growth loss with CPT | hit rate 12% among 420,000 | Potency, µM (titrated, usually from 46.2 µM), without a hit: top-dose activity change, negative = growth inhibition, actives largely listed as inhibitors | chicken DT40 Tdp1-/-;hTDP1 cells + 20 nM CPT, ATP luminescence, 48 h; also: potency is read from the fitted curve at half-maximal effect; nearly all actives have a fitted effect of over 55% in size
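Cell growth measured by CellTiter-Glo luminescence after a minimum 48 h, 37 C compound exposure with 20 nM CPT in Tdp1-knockout DT40 cells stably expressing hTDP1, seeded 400/well; qHTS titration format.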
DT40 TDP1 no CPT = qHTS for Inhibitors of human tyrosyl-DNA phosphodiesterase 1 (TDP1): qHTS in cells in absence of CPT; Potency, µM (series often up to 46.2 µM), for the others: at the top dose activity change, negative = growth inhibition, hits mostly inhibitors; hit rate 15% among 420,000; DT40 Tdp1-/- hTDP1 cells, no CPT, ATP luminescence, 48 h; also: potency is read from the fitted curve at half-maximal effect; nearly all actives have a fitted effect of over 55% in size
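Luminescent ATP content (CellTiter-Glo) served as the growth readout. Knockout chicken DT40 cells expressing human TDP1 were exposed to compounds without camptothecin for a minimum 48 hr at 37 °C.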
HT1080 IDH1KD tx = toxicity to HT-1080 IDH1 knockdown cells (counter line). hit rate 2% among 360,000. Potency, µM (titrated, usually from 46.1 µM), without a hit: top-dose activity, negative = toxicity, actives largely listed as cytotoxic. HT-1080 IDH1 knockdown viability, ATP luminescence, 48 h;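 also: potency is read from the fitted curve at half-maximal effect; 0% = DMSO wells and -100% = cell-free medium wells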
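Viability of IDH1-knockdown HT-1080 fibrosarcoma cells was assessed by CellTiter-Glo after 48 h at 37 °C with titrated compound; concentration-effect curves were classified by fit quality and response size.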
Numbers without * were called inactive; ? = inconclusive; / = no result shown. The list is not random: actives were taken first. Their share in the collection is about 19%. Unless noted, calls follow the shape of the dose curve; as a rule, active = well fitted curve in the direction sought with a large enough effect; inconclusive = small, poorly fitted or top-dose-only effect, or another doubt; inactive = no such curve, though single readings can be large; an effect the other way counts as inactive or inconclusive. Unless noted, % is scaled to controls: 0 for no effect and ±100 for the full control effect.

SMILES | HT1080NT lethal | IL1B secr inh | uPA generation | DT40 TDP1 CPT | DT40 TDP1 no CPT | HT1080 IDH1KD tx
C[C@@H]1CCCCO[C@@H](CN(C)S(=O)(=O)c2cn(C)cn2)[C@@H](C)CN([C@H](C)CO)C(=O)c2cc(N(C)C)ccc2O1 | 13.4% | 19.8 | / | -1.7% | 1.7% | 3.9%
C=CCn1c(C)cc(-c2csc(NCC)n2)c1C | ? | -55.1* | 5.6% | ? | ? | ?
CCc1cccc(C)c1NC(=O)Nc1c(Br)cnn1C | -1.3% | -11.6 | 11.6% | -6.2% | -16.4% | -8.1%
CN(C)S(=O)(=O)c1cccc(N=c2scc(-c3ccc4c(c3)NC(=O)CO4)n2CC2CCCO2)c1 (centres undefined) | ? | -15.1 | -9.5% | 6.51µM* | 7.31µM* | ?
CCC(C)c1ccccc1N1CC(C(=O)N(C)CC(=O)Nc2cccc(F)c2)CC1=O (centres undefined) | -4.4% | -60.9* | -3.0% | -22.2% | -2.4% | -6.0%
COC(=O)c1c(NC(=O)c2cccs2)sc2c1CCC(C)C2 (centres undefined) | 9.9% | -12.4 | -2.4% | ? | ? | 5.4%
CC(=O)Nc1ccc(NC(=O)c2ccc(COc3ccccc3)cc2)cc1 | 0.9% | 0.5 | -1.1% | -8.6% | -14.9% | 3.8%
O=C(NCCCN1CCOCC1)c1cn(-c2ccccc2)nc1-c1ccc(Br)cc1 | -14.6% | ? | -2.4% | ? | 16.4µM* | -26.0%
Cc1cccn2c(=O)c3cc(C(=O)N4CCCCC4)sc3nc12 | 7.2% | -1.5 | 9.2% | -4.6% | -14.9% | 7.1%
COc1ccc(-n2c(/C=C/c3cccc(C(F)(F)F)c3)nc3ccccc3c2=O)cc1Cl | / | / | / | 8.2µM* | 13µM* | /
CCCCCCCCN1C(=O)[C@H](CC(=O)N2CCCC2)C[C@@]2(C(=O)OC)CCCCC=C12 | ? | -17.2 | / | 16.4µM* | 18.4µM* | ?
CC(=O)c1ccc(N2CCN(C(=O)c3nn(Cc4ccccc4)c(=O)c4ccccc34)CC2)cc1 | -25.7% | 17.5 | -1.4% | ? | 18.4µM* | -9.2%
O=C(c1ccc2nc(N3CCOCC3)sc2c1)N1CCCC1 | 0.2% | -1.8 | 3.7% | -4.2% | -10.1% | -0.4%
COc1cccc(-c2ccc(NC(=O)C3CCCN(Cc4cnn(C)c4)C3)cc2)c1 (centres undefined) | ? | 20.2 | -24.5% | ? | ? | 16.4µM*
Cc1cccc(N(C)C(=O)c2cc3c(=O)oc4ccc(C)cc4c3s2)c1 | / | / | / | -1.9% | -25.4% | /
CCOC(=O)c1[nH]c2cc3c(cc2c1NC(=O)CN1CCC(C)CC1)OCO3 | -6.1% | -22.4 | -4.8% | 17.8µM* | 11.2µM* | -7.0%
CC(C)c1ccc(NC(=O)C2CCN(S(=O)(=O)c3cccc4nonc34)CC2)cc1 | / | / | / | -18.4% | -24.0% | /
Cc1cc(C)cc(NS(=O)(=O)c2ccc3[nH]cc(C(=O)N4CCc5ccccc54)c(=O)c3c2)c1 | 23.1µM* | 0.0 | -3.7% | ? | ? | 23.1µM*
CS(=O)(=O)NCCCc1ccccc1 | 5.9% | 7.5 | -0.8% | 3.8% | 2.3% | 6.9%
O=C(Nc1ccc(Br)cn1)c1ccc(COc2c(F)c(F)cc(F)c2F)o1 | 2.0% | 28.6 | -8.1% | -17.7% | -1.9% | 3.6%
COc1cc2nc(N3CCOCC3)nc(NC3CCN(C)CC3)c2cc1OC | 1.6% | / | / | 10µM* | 15.8µM* | -16.4%
CCCN1CCc2c(sc(NC(=O)c3ccc(S(=O)(=O)N4CCN(C(=O)OCC)CC4)cc3)c2C(N)=O)C1 | 7.31µM* | -98.1* | ? | ? | ? | 6.51µM*
COc1cc2nc(Cl)nc(NC3CCN(Cc4ccccc4)CC3)c2cc1OC | 0.1% | / | / | 7.08µM* | 10µM* | -1.9%
CCCCN(C=O)c1c(CC)nc2c(OCc3ccccc3C)cccn12 | 13.5% | 6.0 | / | 14.6µM* | ? | -17.7%
COc1ccc(Cn2c(=O)c3[nH]cnc3n(-c3ccccc3C)c2=O)cc1 | 11.6µM* | 35.5 | -11.1% | 3.66µM* | 5.17µM* | 11.6µM*
SMILES | HT1080NT lethal | IL1B secr inh | uPA generation | DT40 TDP1 CPT | DT40 TDP1 no CPT | HT1080 IDH1KD tx
CC(=O)N1CCN(c2c(F)c(F)c(C(F)(F)F)c(F)c2F)CC1 | -13.8% | 12.0 | / | ? | 14.6µM* | -7.1%
CCCCNc1nc(N)nc(-c2cc(Cl)ccc2O)n1 | -11.3% | -83.7* | -5.0% | 18.4µM* | 16.4µM* | 0.2%
Cc1cc(C)c(S(=O)(=O)NCC2CCC(C(=O)NCCCN3CCC(C)CC3)CC2)c(C)c1 (centres undefined) | ? | -20.7 | -25.8% | ? | ? | ?
COc1ccc2c(c1)c(=O)c(C(=O)c1ccccc1)cn2Cc1ccc(C)cc1 | ? | -3.6 | ? | ? | 16.4µM* | ?
COc1cccc(-n2sc3c(c2=S)-c2cc(OC)ccc2NC3(C)C)c1 | ? | -22.8 | -10.1% | ? | ? | ?
COC(=O)c1nnn(-c2nc(N3CCOCC3)nc(N3CCOCC3)n2)c1C | -1.8% | 26.0 | -1.5% | ? | ? | 7.3%
CC(=O)c1ccc(NC(=O)C(C)Sc2n[nH]c(-c3cccnc3)n2)cc1 (centres undefined) | -0.5% | 30.5 | -0.6% | 0.1% | -3.9% | 1.8%
CC(C)(C)n1nnnc1C(c1ccccc1)N1CCN(c2ncccc2C(F)(F)F)CC1 (centres undefined) | -1.9% | -19.3 | / | 18.4µM* | 25.9µM* | -11.4%
COc1cccc(C(=O)Nc2ncc3c(n2)CC(c2ccc(OC)cc2OC)CC3=O)c1 (centres undefined) | 7.94µM* | 16.5 | / | 2.91µM* | 4.11µM* | 7.94µM*
Cc1onc(-c2c(F)cccc2Cl)c1C(=O)Nc1nccs1 | -22.1% | 16.6 | 0.9% | 2.7% | ? | -1.5%
COc1c(C)cc(C(=O)C2CCCN(Cc3cccc4nccnc34)C2)cc1C (centres undefined) | -13.5% | -2.7 | -2.3% | ? | 16.4µM* | -9.6%
COc1ccc(S(=O)(=O)N2CCOc3ccccc32)cc1 | ? | 108.1 | ? | 5.17µM* | 3.66µM* | 13µM*
CCOc1cc(CN2CCC(n3nccc3NC(=O)C3CC3)CC2)ccc1O | 3.3% | 12.4 | 14.6% | 1.9% | 2.0% | 11.3%
CCOc1cc(-c2nc(C)c(C(C)=O)n2O)ccc1OCC(=O)Nc1cccc(C)c1 | -2.6% | 17.5 | 4.3% | 4.5% | -3.6% | 0.2%
Cc1ccc(SCCNC(=S)Nc2ccc(C)c(C)c2)cc1 | -10.7% | -28.0 | 1.4% | ? | ? | -7.0%
Cc1ccc(Cn2c(C)cc3c(c2=O)C(c2cccs2)C(C#N)=C(N)O3)cc1 (centres undefined) | -2.7% | 0.0 | 5.4% | -2.2% | -34.3% | -11.4%
